Values joined by “and” are separate entries in the source; they are usually repeats but may differ in a detail not shown here. Equal values may be shown once. Results filed as inconclusive are left out. Some compounds were tested as several samples or in several runs, with calls that do not always agree. Active and inactive are the calls of the source. How the source made its calls, unless noted: active means hit-call score of the fitted dose curve at least 0.9, where 1 is the maximum; inactive means score below 0.9.
Key:
[1] = CCTE_Mundy_HCI_Cortical_NOG_BPCount: CCTE's Neurite Outgrowth Assay in rat cortical cells for Branch Point Count, Mundy Lab (AID 2284237)
Summary of the method: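 Measured 50.33 h after dosing, this morphology endpoint uses rat primary cortical cultures labelled for betaIII-tubulin. Branch points are quantified by high-content imaging, with DMSO as negative control and baseline.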

[2] = read-out: Collagen I, COL1A1 (gene 1277); assay: BSK_MyoF_CollagenI: BioMAP Diversity Plus: MyoF Assay for Collagen I Biomarker Activity (AID 2284238); conditions: primary human lung fibroblasts
Summary of the method: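 Collagen I levels measured by ELISA on human lung fibroblast cultures 24 h post-dosing, with curve fitting in the positive direction relative to DMSO; SRB staining of parallel wells marked cytotoxicity.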

[3] = read-out: Collagen III, COL3A1 (gene 1281); assay: BSK_MyoF_CollagenIII: BioMAP Diversity Plus: MyoF Assay for Collagen III Biomarker Activity (AID 2284239); conditions: primary human lung fibroblasts
Summary of the method: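 Collagen III biomarker quantified by ELISA in human lung fibroblast cultures 24 h after dosing. Activity fitted in the positive direction against DMSO as baseline.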

[4] = CCTE_Mundy_HCI_hNP1_Casp3_7: CCTE's Caspase-Glo 3/7 Assay in human neuroprogenitor cells for Apoptosis, Mundy Lab (AID 2284240)
Summary of the method: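 Neuroepithelial-lineage stem cells from WA09 embryonic cells were treated with chemicals after 40–44 h of culture. Twenty-four hours later, caspase-3/7 activation was detected luminescently after a 30 min room-temperature reagent step, with DMSO as baseline.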

[5] = CCTE_Mundy_HCI_hNP1_CellTiter: CCTE's Cell Titer-Glo 2 Assay in human neuroprogenitor cells for Viability, Mundy Lab (AID 2284241; active means hit-call score of the fitted dose curve at least 0.9, where 1 is the maximum)
Summary of the method: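 Measures ATP content in human neural progenitors derived from WA09 embryonic cells. Read-out at 26.5 hours after dosing, with DMSO serving as the negative control and baseline.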

[6] = CCTE_Mundy_HCI_Cortical_Synap_Neur_Matur_NeuronCount: CCTE's Synaptogenesis and Neurite Maturation Assay in rat cortical cells for Neuron Count, Mundy Lab (AID 2284242; active means hit-call score of the fitted dose curve at least 0.9, where 1 is the maximum;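 on AC50: neuron number from Hoechst nuclei and MAP2 staining by high-content imaging; hits reduce neuron count versus DMSO baseline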)
Summary of the method: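 Imaging-based neuron count in rat cortical cultures after chemical exposure from DIV 7 to DIV 12, with AraC added at DIV 5. Activity is fitted relative to DMSO.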

[7] = read-out: Interleukin 17F (IL17F), IL17F (gene 112744); assay: BSK_BT_xIL17F: BioMAP Diversity Plus: BT Assay for Interleukin 17F (IL17F) Biomarker Activity (AID 2284243); conditions: primary human B cells with PBMC
Summary of the method: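 Human B cells co-cultured with PBMC; secreted IL-17F quantified by LumineX xMAP 24 hours after chemical dosing. Activity fitted in the positive direction against DMSO negative control as baseline.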

[8] = read-out: Actin alpha 1 (ACTA1), ACTA1 (gene 58); assay: BSK_MyoF_ACTA1: BioMAP Diversity Plus: MyoF Assay for Actin alpha 1 (ACTA1) Biomarker Activity (AID 2284244); conditions: primary human lung fibroblasts
Summary of the method: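 Measured by ELISA: alpha-smooth muscle actin in human primary lung fibroblasts 24 h after dosing, with DMSO as baseline and upward signal change as the fitted direction.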

[9] = read-out: Interleukin 2 (IL2), IL2 (gene 3558); assay: BSK_BT_xIL2: BioMAP Diversity Plus: BT Assay for Interleukin 2 (IL2) Biomarker Activity (AID 2284245); conditions: primary human B cells with PBMC
Summary of the method: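 Secreted interleukin-2 from human B cell/PBMC co-cultures, measured 24 h post-dosing by Luminex multiplex immunoassay. Upward-direction curve fitting against DMSO baseline.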

[10] = read-out: Basic fibroblast growth factor (bFGF), FGF2 (gene 2247); assay: BSK_MyoF_bFGF: BioMAP Diversity Plus: MyoF Assay for Basic fibroblast growth factor (bFGF) Biomarker Activity (AID 2284246); conditions: primary human lung fibroblasts
Summary of the method: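 In this multiplexed cell system, lung fibroblasts (human primary) receive test chemical for 24 h before ELISA detection of bFGF; DMSO defines baseline and the analysis direction is positive.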

[11] = read-out: Collagen IV, COL4A1 (gene 1282); assay: BSK_MyoF_CollagenIV: BioMAP Diversity Plus: MyoF Assay for Collagen IV Biomarker Activity (AID 2284247); conditions: primary human lung fibroblasts
Summary of the method: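 Activity is scored as a signal increase over DMSO in an ELISA for Collagen IV, measured on human lung fibroblasts at 24 h after chemical treatment. Cytotoxicity is checked in parallel cultures by sulforhodamine B total-protein staining.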

[12] = read-out: Plasminogen activator inhibitor-1 (PAI1), SERPINE1 (gene 5054); assay: BSK_MyoF_PAI1: BioMAP Diversity Plus: MyoF Assay for Plasminogen activator inhibitor-1 (PAI1) Biomarker Activity (AID 2284256); conditions: primary human lung fibroblasts
Summary of the method: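 Human lung fibroblasts (MyoF system) were exposed to test chemicals for 24 h, then PAI-1 was quantified by ELISA. Activity was fitted in the positive (signal-gain) direction relative to DMSO vehicle as baseline.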

[13] = TAMU_HCS_1.5hr_SingleDonor1434_Cytotoxicity: Cytotoxicity Assessment using High-content Screening (HCS) Fluorescent Imaging for the Texas A&M University (TAMU) 1.5-hr Human Induced Pluripotent Stem Cell (iPSC)-derived Cardiotoxicity Assay (AID 2284234; active means hit-call score of the fitted dose curve at least 0.9, where 1 is the maximum)
Summary of the method: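 Human iPSC-derived cardiomyocytes dosed at 0.2, 1, 10, 100 uM final (0.5% DMSO) for 90 min at 37 C. Hoechst 33342-stained nuclei counted by 10x high-content imaging; POD is EC10, a 10% drop in total cell count versus DMSO.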

[14] = TAMU_PeakParms_SingleDonor1434_QT: Texas A&M University (TAMU) 1.5-hr Human Induced Pluripotent Stem Cell (iPSC)-derived Cardiomyocytes Calcium (Ca+2) Flux Assay for Cardiotoxicity: QT (decay-rise ratio) (AID 2284235; active means hit-call score of the fitted dose curve at least 0.9, where 1 is the maximum)
Summary of the method: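 iPSC-derived cardiomyocytes (single donor 1434) dosed at 0.2, 1, 10, 100 uM final in 0.5% DMSO, 90 min at 37C. Ca2+ flux fluorescence decay/rise ratio; EC05 (5% increase versus DMSO) as POD, excluding beat-arrest and severe-notch data.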

[15] = read-out: Monokine induced gamma interferon (MIG), CXCL9 (gene 4283); assay: BSK_KF3CT_MIG: BioMAP Diversity Plus: KF3CT Assay for Monokine induced gamma interferon (MIG) Biomarker Activity (AID 2284248); conditions: primary human keratinocytes with fibroblasts
Summary of the method: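 Parallel cultures were stained with SRB (560 nm) to check cytotoxicity. MIG was quantified by ELISA in a primary human skin keratinocyte/fibroblast co-culture 24 h post-dosing, with gain of signal fitted relative to DMSO.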

[16] = read-out: Vascular cell adhesion molecule 1 (VCAM1), VCAM1 (gene 7412); assay: BSK_BF4T_VCAM1: BioMAP Diversity Plus: BF4T Assay for Vascular cell adhesion molecule 1 (VCAM1) Biomarker Activity (AID 2284249); conditions: primary human bronchial epithelial cells with fibroblasts
Summary of the method: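 Human bronchial epithelial cell and dermal fibroblast co-culture exposed 24 h. VCAM-1 measured by ELISA; parallel SRB total-protein staining for cytotoxicity. Fitted in positive direction relative to DMSO.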

[17] = read-out: Collagen I, COL1A1 (gene 1277); assay: BSK_hDFCGF_CollagenI: BioMAP Diversity Plus: hDFCGF Assay for Collagen I Biomarker Activity (AID 2284250); conditions: primary human foreskin fibroblasts
Summary of the method: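 Cells were primary human foreskin fibroblasts treated for 24 h. Collagen I levels were then determined by ELISA and compared against DMSO controls.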

[18] = read-out: Monocyte Chemoattractant Protein-1 (MCP1), CCL2 (gene 6347); assay: BSK_IMphg_MCP1: BioMAP Diversity Plus: IMphg Assay for Monocyte Chemoattractant Protein-1 (MCP1) Biomarker Activity (AID 2284253); conditions: primary human endothelial cells with macrophages
Summary of the method: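 Human venular endothelial cells co-cultured with macrophages; MCP-1 measured by ELISA 24 hours post-dose and fitted against DMSO. Cytotoxicity monitored by SRB total-protein staining in parallel cultures.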

[19] = read-out: Macrophage Inflammatory Protein-1 Alpha (MIP1a), CCL3 (gene 6348); assay: BSK_IMphg_MIP1a: BioMAP Diversity Plus: IMphg Assay for Macrophage Inflammatory Protein-1 Alpha (MIP1a) Biomarker Activity (AID 2284255); conditions: primary human endothelial cells with macrophages
Summary of the method: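 Co-culture of human venular endothelial cells and macrophages exposed to compounds for 24 h; MIP-1a measured by ELISA relative to DMSO. Cytotoxicity assessed in parallel cultures by sulforhodamine B total-protein staining at 560 nm.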

[20] = CCTE_Mundy_HCI_Cortical_NOG_NeuronCount: CCTE's Neurite Outgrowth Assay in rat cortical cells for Neuron Count, Mundy Lab (AID 2284236; active means hit-call score of the fitted dose curve at least 0.9, where 1 is the maximum;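 further: neurons counted by imaging betaIII-tubulin and Hoechst stained cortical cells; cells exposed to compound for about 48 hours before fixation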)
Summary of the method: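 Read-out: neuron number by high-content imaging of betaIII-tubulin (Alexa Fluor-488) and Hoechst-labelled rat primary cortical cells.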

Measured: AC50

CC(C)Cc1ccc(C(C)C(=O)O)cc1 (stereo not drawn)
not listed: [13] | [14] | [15] | [16] | [17] | [18] | [19] | [20]
inactive: all other assays above

CC/C(=C(\c1ccccc1)c1ccc(OCCN(C)C)cc1)c1ccccc1
inactive: [14]
active: [13] 82.1 µM

CCOC(=O)CCCCCCCCC(=O)OCC
inactive: [2] | [3] | [7] | [8] | [9] | [10] | [11] | [12]

O=S(=O)(O)C(F)(F)C(F)(F)OC(F)(F)C(F)(F)F
not listed: [1] | [4] | [5] | [6] | [13] | [14] | [20]
inactive: all other assays above

N[C@@H](CCC(=O)O)C(=O)O
inactive: [1] | [4] | [5] | [6]

CC=CC(=O)C1=C(C)C=CCC1(C)C
inactive: [2] | [3] | [7] | [8] | [9] | [10] | [11] | [12]

c1ccc2c(c1)-c1ccc3ccc4cccc5cc-2c1c3c45
inactive: [2] | [7] | [8] | [10]
active: [3] 10 µM | [9] 0.709 µM | [11] 0.0918 µM | [12] 1.24 µM

C=C1CC/C=C(\C)CC[C@@H]2[C@@H]1CC2(C)C
inactive: [7] | [9]
active: [2] 25.7 µM | [3] 30.1 µM | [8] 14.9 µM | [10] 34.7 µM | [11] 23.8 µM | [12] 20 µM

CCCCC(CC)COC(=O)COc1ccc(Cl)cc1C (stereo not drawn)
active: [4] 50 µM | [6] 11.9 µM
inactive: [20] | [1]

C=C(F)C(=O)OC(C(F)(F)F)C(F)(F)F
not listed: [1] | [4] | [5] | [6] | [13] | [14] | [20]
inactive: all other assays above

N#CCCNCCC#N
inactive: [14] | [20] | [1] | [4] | [5]

c1ccc2scnc2c1
inactive: [20] | [1] | [4]

O=C(O)C(F)(F)OC(F)(F)C(F)(F)OC(F)(F)C(F)(F)C(F)(F)C(F)(F)F
active: [2] 30 µM and 31.8 µM | [3] 42.2 µM and 44.1 µM | [11] 43.5 µM and 38.4 µM
not listed: [1] | [4] | [5] | [6] | [13] | [14] | [20]
inactive: all other assays above

CC1=CC(C)C(C=O)C(C)C1 (stereo not drawn) (tested in a mixture with another compound)
inactive: [2] | [3] | [7] | [8] | [9] | [10] | [11] | [12]

CNC(=C[N+](=O)[O-])NCCSCc1ccc(CN(C)C)o1
inactive: [14]

C=C(C)C(=O)OCCC(F)(F)C(F)(F)C(F)(F)C(F)(F)C(F)(F)C(F)(F)C(F)(F)C(F)(F)F
not listed: [1] | [4] | [5] | [6] | [13] | [14] | [20]
inactive: all other assays above

c1ccc(Sc2ccccc2)cc1
inactive: [7] | [9] | [12]
active: [2] 30.3 µM | [3] 34.2 µM | [8] 30.8 µM | [10] 31.9 µM | [11] 32.6 µM

C=CC(=O)OCC(CO)(COC(=O)C=C)COC(=O)C=C
inactive: [11]
active: [2] 2.35 µM | [3] 1.25 µM | [7] 1.15 µM | [8] 1.39 µM | [9] 1.27 µM | [10] 1.62 µM | [12] 2.88 µM

O=C(O)C(F)(F)C(F)(F)C(F)(F)C(F)(F)C(F)(F)C(F)(F)C(F)(F)C(F)F
active: [16] 2.3 µM
inactive: [2] | [3] | [7] | [8] | [9] | [10] | [11] | [15] | [16] | [17] | [18] | [19] | [12]
